Screens deposited in PubChem by National Center for Advancing Translational Sciences (NCATS).
G9a block = inhibitors of human histone lysine methyltransferase G9a; Potency, µM (top dose mostly 102 µM), without a hit: top-dose activity, negative = inhibition, actives largely listed as inhibitors; G9a H3K9 monomethylation, AlphaScreen, 2 h; Q96KQ7; 350,000 compounds, 8.8% hits; note: % is set by controls: 0 for no effect and ±100 for the full control effect; nearly all actives have a fitted effect of over 75% in size
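Compounds were preincubated with 20 nM G9a for 15 min, after which biotinylated H3K9 peptide (500 nM) and SAM (20 uM) started a 2 h room-temperature reaction. Monomethylated product was quantified by antibody-based AlphaScreen chemiluminescence.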
HP1b chromo inh = blocks HP1-beta chromodomain binding to methylated histone tails. Potency, µM (doses to about 114 µM), for the others: top-dose activity change, negative = inhibition, most hits filed as inhibitors. P83916. 390,000 compounds, 0.56% hits. AlphaScreen HP1-beta / biotin-H3K9me3 peptide binding; note: nearly all actives have a fitted effect of over 70% in size
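Compound inhibition of the preformed complex between 50 nM HP1-beta and 50 nM biotinylated H3K9me3 peptide was read by AlphaScreen. Buffer was PBS pH 7.4 with 0.01% Tween-20. Incubations ran 30 min at room temperature, with 10 ug/mL donor/acceptor beads.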
JMJD2A Tudor inh = blocks the human JMJD2A Tudor domain | O75164 | AlphaScreen JMJD2A-Tudor / H3K4me3 peptide binding | Potency, µM (highest dose often 114 µM), without a hit: at the highest dose activity change, negative = inhibition, actives largely listed as inhibitors | 390,000 compounds, 4.4% hits; note: % is set by controls: 0 for no effect and ±100 for the full control effect; nearly all actives have a fitted effect of over 50% in size
Target sequence (O75164 whole entry, looked up, the tested form may be a part): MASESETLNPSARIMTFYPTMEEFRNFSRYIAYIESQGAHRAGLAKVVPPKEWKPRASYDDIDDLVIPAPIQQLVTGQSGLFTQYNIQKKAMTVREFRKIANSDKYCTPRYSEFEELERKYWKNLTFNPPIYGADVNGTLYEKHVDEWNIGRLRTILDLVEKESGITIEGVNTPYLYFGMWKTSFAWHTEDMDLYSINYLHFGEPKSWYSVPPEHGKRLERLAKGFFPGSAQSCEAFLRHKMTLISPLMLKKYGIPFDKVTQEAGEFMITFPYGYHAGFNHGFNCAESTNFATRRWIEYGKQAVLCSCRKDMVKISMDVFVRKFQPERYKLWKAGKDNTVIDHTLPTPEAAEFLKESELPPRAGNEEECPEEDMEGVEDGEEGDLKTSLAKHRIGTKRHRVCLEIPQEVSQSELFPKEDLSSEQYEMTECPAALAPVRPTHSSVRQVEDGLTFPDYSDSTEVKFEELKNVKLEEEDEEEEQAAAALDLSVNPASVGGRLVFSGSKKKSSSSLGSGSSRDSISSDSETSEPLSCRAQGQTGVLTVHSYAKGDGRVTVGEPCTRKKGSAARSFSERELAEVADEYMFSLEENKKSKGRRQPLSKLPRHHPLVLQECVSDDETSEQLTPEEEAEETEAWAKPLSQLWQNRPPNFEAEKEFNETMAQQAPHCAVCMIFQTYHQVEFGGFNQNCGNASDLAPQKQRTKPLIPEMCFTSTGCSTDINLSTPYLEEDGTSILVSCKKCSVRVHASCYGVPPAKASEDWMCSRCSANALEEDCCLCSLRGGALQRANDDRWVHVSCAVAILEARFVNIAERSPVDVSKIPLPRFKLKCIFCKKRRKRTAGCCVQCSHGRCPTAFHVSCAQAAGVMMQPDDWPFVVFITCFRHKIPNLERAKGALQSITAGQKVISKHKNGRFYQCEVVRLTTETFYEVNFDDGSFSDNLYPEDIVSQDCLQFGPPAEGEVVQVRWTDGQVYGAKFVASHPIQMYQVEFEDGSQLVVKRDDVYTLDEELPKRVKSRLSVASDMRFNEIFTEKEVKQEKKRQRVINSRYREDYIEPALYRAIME
BAZ2B inh = blocks human BAZ2B; 360,000 compounds, 4.4% hits; Q9UIF8; AlphaScreen BAZ2B-H3K14Ac peptide displacement; AID 504333; Potency, µM (titrated, usually from 114 µM), for the others: at the highest dose activity change, negative = inhibition, hits mostly inhibitors; note: % is set by controls: 0 for no effect and ±100 for the full control effect; nearly all actives have a fitted effect of over 60% in size
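Protein-peptide AlphaScreen: BAZ2B 50 nM, b-H3K14Ac 50 nM, 1x PBS pH 7.4 + 0.01% Tween-20. Preincubation 30 min RT; cpd 30 min RT (top 110 uM); beads 20 min RT, light-protected.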
Sfp inh = inhibitors of Bacillus subtilis Sfp phosphopantetheinyl transferase; Q9F4F7; Biochemical Sfp PPTase activity, qHTS; Potency, µM, without a hit: largest response in the series, negative = inhibition, usual class: inhibitors; 310,000 compounds, 3.5% hits; AID 1490;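 note: the enzyme is Sfp with the accession as filed and its product quenches rhodamine fluorescence; 0% = enzyme reaction without inhibitor and -100% = no enzyme wells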
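Fluorescence-quenching assay: 15 nM Sfp-PPTase preincubated 15 min at room temperature with compound, then 5 uM rhodamine-CoA and 12.5 uM BHQ-2-labelled YbbR peptide added. Fluorescence (ex 525/em 598 nm) read at start and after 30 min; difference gives rate.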
* hit, by the source's call; ? = inconclusive; . = no result given; ! = not confirmed by another sample; [ ] = another dose, or the depositor's remark. Rows were chosen to be rich in hits. Some 12% of all compounds tested hit in one or more screens of this group. Calls come from the whole dose curve; as a rule, active = well fitted curve in the direction sought with a large enough effect; inconclusive = small, poorly fitted or top-dose-only effect, or another doubt; inactive = no such curve, though single readings can be large; an effect the other way counts as inactive or inconclusive. Potency is the fitted concentration of half-maximal effect.

SMILES | G9a block | HP1b chromo inh | JMJD2A Tudor inh | BAZ2B inh | Sfp inh
Cc1onc(-c2ccccc2Cl)c1C(=O)Nc1sc2c(c1C#N)CCC2 | 10µM* | ? | ? | -31.8% | 17.8µM*
C#CCOCCOCCOCCNc1nc(N2CCN(C(=O)Cn3cc(CCCCN)nn3)CC2)nc(N2CCN(C(=O)Cn3cc(CCCN=C(N)N)nn3)CC2)n1 | 4.1%[2.33 µM] | 29.5% | -16.3% | 8.4% | .
COc1cc(F)c(S(=O)(=O)N2CCN(S(=O)(=O)c3cccc(NC(C)=O)c3)CC2)c(F)c1 | . | . | -15.0% | . | .
CCOC(=O)c1c(-c2ccccc2)csc1NC(=O)/C(C#N)=C\c1ccc(O)c(OC)c1 | . | ? | 28.2µM* | . | .
C[C@@H]1CC[C@H](O)/C=C/C(=O)O[C@H](C)CC[C@H](O)/C=C/C(=O)O1 | ? | 21.5% | -20.4% | -13.4% | 4.1%
Cc1[nH]n(-c2ccccc2)c(=O)c1-c1ccc(Cl)cc1 | 14.1µM* | -14.2% | 79.4µM* | -6.3% | -11.1%
CC(Nc1ccc(S(=O)(=O)N2CCN(C)CC2)cc1[N+](=O)[O-])c1ccccc1 (stereo unspecified) | 39.8µM* | -27.6% | ? | ? | .
Cc1ccc(S(=O)(=O)Nc2c(C(=O)O)[nH]c3ccccc23)c(C)c1 | ? | ? | 56.2µM* | ? | 17.9%
CCOc1ccc(NC(=O)Cn2c(=O)n(CC(=O)NCCc3ccccc3)c(=O)c3sccc32)cc1 | -6.4%[59 µM] | 21.8% | -17.4% | 0.9% | .
Cn1cnc([N+](=O)[O-])c1Sc1ncnc2nc[nH]c12 | 16.2%[12.7 µM] | 21.3% | 2.8% | -4.6% | 79.4µM*!
CC(C)C(=O)NC(NC(=S)Nc1ccc(S(N)(=O)=O)cc1)C(Cl)(Cl)Cl (stereo unspecified) | 50.1µM* | 22.1% | -15.0% | -19.5% | -5.9%
COc1cc2nc(N(CCCN(C)C)C(=O)c3ccc(S(=O)(=O)N4CCc5ccccc5C4)cc3)sc2cc1OC | 39.8µM* | 2.9% | -15.9% | -37.4% | .
COC(=O)c1ccc(NC(=O)c2cc(S(=O)(=O)N3CCOCC3)cn2C)cc1 | 8.1%[59 µM] | 35.8% | -10.9% | 1.2% | .
O=C(Oc1nsnc1N1CCOCC1)N1CCOCC1 | -2.4%[59 µM] | 22.4% | -9.4% | 3.6% | -0.7%
O=C(CSc1nncs1)Nc1cc(S(=O)(=O)N2CCOCC2)ccc1N1CCCC1 | 35.5µM* | 25.7% | -4.1% | -6.3% | .
Cc1cc(C)n(-c2nnc(C)n2N)n1 | 50.1µM* | 6.1% | ? | -13.7% | 9.0%
O=C(c1cc2c(s1)CCCC2)n1cccn1 | 56.1%[59 µM] | 253.9% | 113.2% | 147.2% | 9.2%
O=C(/C=C/c1ccccc1)NC(=S)NNC(=O)c1cccnc1 | 22.4µM* | 23.1% | -19.4% | -8.3% | 23.0%
CCOC(=O)c1c(NC(=O)COc2ccccc2F)sc2c1CCCC2 | 8.8%[59 µM] | 25.1% | 9.0% | 6.2% | .
Cc1cccc2nc(-c3ccccn3)c(Nc3ccccc3)n12 | 3.0%[59 µM] | 4.8% | 39.8µM* | 8.91µM* | .
CN1CCN(Cc2ccc(Sc3ccc(Cl)cc3)c([N+](=O)[O-])c2)CC1 | -44.4% | -28.8% | ? | 31.6µM* | ?
COc1cccc(-c2cc(=O)c3cc(NC(=O)c4ccc(Cl)cc4)ccc3[nH]2)c1 | 50.1µM* | 12.9% | -15.0% | -28.5% | 8.9%
COc1ccc(S(=O)(=O)N2CCCCCC2)cc1C(=O)N1CCCCC1 | ? | 17.3% | -3.7% | ? | -14.5%
CC(C)c1nc2ccc(Br)cn2c1NC1CCCC1 | 44.7µM* | 41.8% | -7.6% | ? | 1.2%
Cc1cccc(N2CCN(C(=O)c3nn(C)c4c3CSc3ccccc3-4)CC2C)c1 (stereo unspecified) | -41.6%[59 µM] | 44.7% | -5.6% | -10.0% | .
O=C1Nc2ccccc2/C1=C\C(=O)c1ccccc1 | 25.1µM* | -14.7% | ? | -26.1% | ?
Cc1cccc(C)c1OCc1nnc(SCC(=O)NCc2ccccc2)o1 | 7.9%[12.7 µM] | 46.2% | 2.6% | 0.0% | 9.4%
